# Measurements reported in PubChem BioAssay AID435003 (Sanford-Burnham Center for Chemical Genomics, 2010).
# Out of some 330,000 compounds screened, about 1,700 (0.52%) were called active. The full list was thinned out, with actives kept by preference. Values without a mark were called inactive. No stated cut-off is given here; in the data, active means inhibition above about 50%; inactive means the rest.
# Experiment: inhibitors of induced NF-kB luciferase reporter, primary screen, TCR NF-kB activation inhibitor project, cell-based, luminescence, uHTS (AID 435003)
# Details: Jurkat, PMA/ionomycin-induced NF-kB luciferase reporter, at 4 µM, active compounds read high
row,Structure (SMILES),inhibition
1,O=C(N/N=C/c1ccc(O)c(O)c1)C1c2ccccc2Oc2ccccc21,2.58%
2,CCOCCCn1c(NN)nc2ccccc2c1=O,-7.49%
3,COCCOC(=O)c1[nH]c2c(c1C)C(=O)CC(c1ccc(OC)cc1)C2 (stereo not drawn),-19.4%
4,COc1ccccc1-n1nnnc1SCC(=O)NC(=O)Cc1ccccc1,4.18%
5,COc1ccc(Nc2ncnc3ccc(Br)cc23)c(OC)c1,59.8% (active)
6,Cc1ccc2nc(-c3ccccn3)cc(C(=O)Nc3ccc4c(c3)OCO4)c2c1,11.1%
7,O=C1CC(N2CCN(C(c3ccccc3)c3ccccc3)CC2)C(=O)N1 (stereo not drawn),4.97%
8,Cc1ccc(CN2CCN(Cc3ccc(OCCO)cc3)CC2CCO)o1 (stereo not drawn),3.63%
9,COc1ccc(Br)cc1S(=O)(=O)N1CCN=C1C,-11.9%
10,COc1ccc(NC(=O)C(CC(C)C)NS(=O)(=O)c2ccc3c(c2)CCN3C(C)=O)cc1OC (stereo not drawn),-14%
11,Cc1ccc2nsnc2c1NC(=O)c1ccccc1[N+](=O)[O-],10.9%
12,COc1ccc(N(CC(=O)Nc2cc(OC)cc(OC)c2)S(=O)(=O)c2c(C)n[nH]c2C)cc1,-11.8%
13,CCOc1ccccc1-c1nc(CN2CCC(C(=O)N3CCOCC3)CC2)c(C)o1,1.89%
14,O=C1C=C(c2ccc(Cl)cc2)C(=O)N1Nc1ccccc1,13.6%
15,COc1ccc(OC)c(CCNC(=O)CCn2ccc3cc(S(=O)(=O)N4CCCC4)ccc32)c1,4.04%
16,CCN(CC)CCNC(=O)c1ccc(NC(=O)c2cc(-c3ccncc3)nc3ccccc23)cc1,-38.2%
17,COc1cc2c(cc1OC)CN(C(=O)c1cc(S(=O)(=O)N3CCCCC3)ccc1Cl)CC2,20.2%
18,CC1CN(C2CCN(C(=O)COc3ccccc3)CC2)CC(C)O1 (stereo not drawn),-5.33%
19,O=C1c2ccccc2C(Nc2ccc3c(c2)OCCO3)N1Cc1ccco1 (stereo not drawn),4.45%
20,COCc1cc(C)nc(Nc2cc(C)ccc2C)c1C#N,6.05%
21,Cc1ccc(S(=O)(=O)N/N=C(\c2ccccc2)C2CC2)cc1,-1.73%
22,O=C(CN1C(=O)c2ccccc2S1(=O)=O)N1CCc2ccccc21,72.7% (active)

row,Structure (SMILES),inhibition
1,Cc1cc(-c2ccc(C)c(S(=O)(=O)NCCCN(Cc3ccccc3)C(C)C)c2)on1,9.13%
2,CCOc1ccc(N/C=C/C(=O)c2cc(OC)c(OC)c(OC)c2)cc1,44.3%
3,NC1=NC2(CCCCC2)N(c2ccc(F)cc2F)C(N)=N1,2.27%
4,Nc1nonc1-c1nc2ccccc2n1Cc1ccc(F)cc1,1.66%
5,COc1ccc2c(CC(=O)N3CCc4cc(OC)c(OC)cc4C3)coc2c1,15.9%
6,COc1ccccc1NC(=O)c1cc(Cl)nnc1Cl,-0.0528%
7,C[C@@H]1C[C@@H]2O[C@H]2/C=C\C=C\C(=O)Cc2c(Cl)c(O)cc(O)c2C(=O)O1,56% (active)
8,COc1ccc(NCc2nnc(SCc3ccccc3)n2-c2ccc(OC)cc2)cc1,-6.88%
9,CCNC(=O)c1cccc(NC(=O)C2CC(=O)N(CCc3ccccc3)C2)c1 (stereo not drawn),8.87%
10,O=C(c1c(F)cccc1Cl)N1CCN(S(=O)(=O)c2ccc3c(c2)OCCCO3)CC1,-0.00048%
11,CN=c1scc(-c2cc(OC)ccc2OC)n1/N=C/c1c(C)[nH]c2ccccc12,-10.3%
12,O=C(NCc1ccc2c(c1)OCO2)c1cc(F)c(F)cc1Cl,-12%
13,COc1cc(NS(=O)(=O)c2ccc3ccccc3c2)c2ncccc2c1,66% (active)
14,COc1ccc(Br)cc1/C=N/NC(=O)c1cccc(S(=O)(=O)N2CCOCC2)c1,5.13%
15,CCc1sc(C(=O)N2CCN(CC(=O)Nc3cccc(F)c3)CC2)cc1C,-11.7%
16,CCN1C(=O)/C(=C2\SC(N3CCCCC3)=NC2=O)c2ccccc21,-33.7%
17,C/C(=C(\C#N)C(=O)NCCCN1CCOCC1)N(C)C,-10.8%
18,Oc1ccc(/C=N/Nc2ccc(C(F)(F)F)cn2)cc1O,59.5% (active)
19,O=C(NCCC1CCCCN1S(=O)(=O)c1cccs1)C(=O)Nc1ccc(F)cc1F (stereo not drawn),57.9% (active)
20,COc1ccc(S(=O)(=O)N(C)C[C@H]2Oc3ccc(NS(=O)(=O)c4cccs4)cc3CC(=O)N([C@H](C)CO)C[C@H]2C)cc1,16%
21,O=C(COC(=O)c1ccc(F)c(S(=O)(=O)N2CCOCC2)c1)NCc1ccc2c(c1)OCO2,-6.67%
22,Cc1c(NC(=O)Nc2ccccc2Cl)sc(=S)n1C,10.9%

row,Structure (SMILES),inhibition
1,Cc1cc(=O)[nH]c(Nc2cccc(Br)c2)n1,12.3%
2,O=C(N/N=C/c1cccc(O)c1)c1cc2c(ccc3ccccc32)o1,7.99%
3,CS(=O)(=O)N1CCN(C(=O)c2cc3ccccc3oc2=O)CC1,2.45%
4,CCCCC(=O)Nc1ccc2c(c1)C(=O)NC2=O,7.09%
5,CC1CCCN(C(=O)CN2C(=O)c3ccccc3S2(=O)=O)C1 (stereo not drawn),-25%
6,O=S(=O)(NCCc1ccc(F)cc1)c1cccc2cccnc12,2.69%
7,COCCCNC(=O)CCc1nc2cccnc2n1Cc1ccc(OC)cc1,1.81%
8,C[C@H](CO)N1C[C@H](C)[C@@H](CN(C)C(=O)NC2CCCCC2)Oc2ccc(NC(=O)c3ccncc3)cc2C1=O,7.62%
9,COc1ccccc1C(=O)Nc1ccc(OCc2nnc3c4ccccc4c(C)nn23)cc1,15.2%
10,O=C(NCCC1CCCCN1S(=O)(=O)c1ccc(F)cc1)C(=O)NC1CC1 (stereo not drawn),2.56%
11,COc1ccccc1-c1nnc2n1N=C(c1ccc(OC(F)F)c(OCC3CC3)c1)CS2,21.8%
12,CCN1/C(=C\c2ccc3ccccc3[n+]2CC)Sc2cc(C)ccc21,90.1% (active)
13,O=C(Nc1ccccc1C(F)(F)F)c1cc(-c2ccc(O)cc2)on1,-35.1%
14,CCOc1ccc(C2C(C(=O)NC)=C(C)Nc3nc4ccccc4n32)cc1OC (stereo not drawn),6.25%
15,COC(=O)C1=NNC2(c3ccc(C)cc3)C(=O)N(c3cccc(C)c3C)C(=O)C12 (stereo not drawn),-13.7%
16,Cc1ccc(O)c(NC(=O)c2cc(-c3ccco3)on2)c1,96.2% (active)
17,N/C(=N\OC(=O)N1c2ccccc2Sc2ccccc21)c1ccc(Br)cc1,77% (active)
18,C=CCOc1cccc(C2NC(=O)c3ccccc3O2)c1 (stereo not drawn),3.44%
19,N#Cc1ccccc1S(=O)(=O)N1CCN(C(=O)c2cc(-c3ccccc3)nn2-c2ccccc2)CC1,2.19%
20,Cc1ccc(S(=O)(=O)C2(S(=O)(=O)c3ccc(C)cc3)CCCC2)cc1,59.5% (active)
21,CC(C)Oc1ccc(C(=O)NC(C)(C)CO)cc1,-5.78%
22,CC(C)CC[n+]1ccn(C2=C([O-])c3ccccc3C(=O)/C2=N\S(=O)(=O)c2ccccc2)c1,6.27%

row,Structure (SMILES),inhibition
1,COc1ccccc1NC(=O)C1=C(C)Nc2nc3ccccc3n2C1c1cccs1 (stereo not drawn),58.1% (active)
2,CC1(C)CC(CCC(=O)Nc2ccccc2Cl)C(=O)O1 (stereo not drawn),5.25%
3,CC(C)c1ccc(-c2noc(C3CCCN(S(C)(=O)=O)C3)n2)cc1 (stereo not drawn),-30.6%
4,CC1(C(=O)O)CCC(C(=O)Nc2ccc(Cl)c(Cl)c2)C1(C)C (stereo not drawn),-8.65%
5,C/C(CC(O)(/C=N/O)c1ccccc1)=N\O (stereo not drawn),-6.87%
6,CC(=O)NCC(=O)NC1CCCc2c1cnn2-c1ccccc1F (stereo not drawn),-8.3%
7,COc1ccc(-c2cc(C(F)(F)F)n3nc(C(=O)N4CCOCC4)c(Cl)c3n2)cc1,-15.4%
8,CCOc1ccccc1NC(=O)Cn1nnc(C(=O)NCc2cccs2)c1N,65.8% (active)
9,COc1cc2c(cc1OC)CN(C(=O)c1ccc(S(=O)(=O)N3CCCCCC3)cc1)CC2,12.2%
10,COc1ccc(NC(=O)/C(Cl)=C(/Cl)S(=O)Cc2ccc(C)cc2)cn1 (stereo not drawn),91.6% (active)
11,CCCc1nnc(SCC(=O)Nc2ccc(C(=O)OCC)cc2)o1,-1.45%
12,COc1ccc(CNS(=O)(=O)c2cc(-c3cc(C)no3)ccc2C(C)C)cc1,50.9% (active)
13,CCN(CC)CCn1cnc2c1c(=O)[nH]c(=O)n2Cc1ccccc1,-2.97%
14,COc1ccc(NC(=O)C/C(C)=N/NC(=O)c2cnccn2)cc1Cl,-12.8%
15,O=C(Nc1cccc(S(=O)(=O)N2CCCCC2)c1)c1cncc(Br)c1,-9.4%
16,CCOC(=O)c1cc(-c2ccc(F)cc2)n(CC(=O)NCc2ccccn2)c1C,-17.7%
17,O=C(Nc1ccc(Br)cc1)c1cccc(NC(=O)C2C3CC4OC(=O)C2C4C3)c1 (stereo not drawn),-6.94%
18,Cc1c(C)c2cc3c4c(oc3c(C)c2oc1=O)CCCC4,-27.9%
19,N=c1c2c(-c3ccccc3)c(-c3ccccc3)n(Cc3ccccc3)c2ncn1CCCO,58.6% (active)
20,CC[n+]1cc(C)ccc1/C=C/c1ccc(N(C)C)cc1,84.4% (active)
21,OCCCNc1nccc(-c2cc(Nc3cccc(Cl)c3)ncn2)n1,98.5% (active)
22,CN(NC(=O)c1ccccc1F)c1nc(C(F)(F)F)nc2ccccc12,35.5%
